How the values were obtained:
Test in all cases: PBM binding z-score (relative to random genomic background probes); higher = stronger binding; sequences stand for … in GC…GCGATTGACAGCGTAGAATGAAGG
[1] = test system: PPARg:RXRa DBDmut IVT, anti-RXR (DBD mutation: RXRa K156A/R161A, NR concentration 270 nM, RXRa partner concentration 90 nM)
Outline: (§1)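 On custom Agilent 4×180K arrays, double-stranded probes with 34-nt variable regions carried direct-repeat seeds, single-nucleotide variants, half-site ablations or random human genomic background. Ligand-free nuclear receptor dimers were applied for 1 h, and binding was read with antibodies against each partner (one per run). Binding z-scores come from regression-normalized fluorescence, with the random background probes as reference.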

[2] = test system: PPARg:RXRa IVT, anti-PPARg (NR concentration 270 nM, RXRa partner concentration 90 nM)
Outline: as §1

[3] = test system: PPARg DBDmut:RXRa IVT, anti-PPARg (DBD mutation: PPARg1 K132A/R137A, NR concentration 270 nM, RXRa partner concentration 90 nM)
Outline: as §1

[4] = test system: PPARg DBDmut IVT, anti-PPARg (DBD mutation: PPARg1 K132A/R137A, NR concentration 270 nM)
Outline: as §1

[5] = test system: PPARg homodimer (NR concentration 180 nM)
Outline: as §1

[6] = test system: PXR:RXRa (NR concentration 270 nM, RXRa partner concentration 90 nM)
Outline: as §1

[7] = test system: PXR homodimer (NR concentration 270 nM)
Outline: as §1

[8] = test system: RARa:RXR (NR concentration 270 nM, RXRa partner concentration 90 nM)
Outline: as §1

[9] = test system: RARa homodimer (NR concentration 270 nM)
Outline: as §1

[10] = test system: RARb:RXRa (NR concentration 270 nM, RXRa partner concentration 90 nM)
Outline: as §1

Sequence	PBM binding z-score [1]	PBM binding z-score [2]	PBM binding z-score [3]	PBM binding z-score [4]	PBM binding z-score [5]	PBM binding z-score [6]	PBM binding z-score [7]	PBM binding z-score [8]	PBM binding z-score [9]	PBM binding z-score [10]
CCTTTCGGGTCACTGACAGGTTATAGCATTTGGA	3.4	3.43	0.931	0.0693	2.97	3.79	0.121	4.74	0.858	4.04
CCTTCTGGGCCAAGGTCATTGATCAGTCAAAGCA	3.79	4.03	-0.283	-0.969	1.45	3.33	1.12	3.11	-0.215	3.39
GCGTCTGGGGCATCAGCAGGTTACCATAACTTAA	2.39	1.72	-0.946	-0.371	0.169	-0.00705	-0.377	0.336	-0.422	0.978
CGTCCAAGGTCATAGGAGGTCAGTGCAGACAGAT	3.55	4.57	0.589	1.49	4.86	6.81	4.62	6.21	2.75	5.33
CCTTACGGGTCACTGACCGGTTATAGCATTTGGA	3.02	3.86	1.44	-0.432	2.45	2.93	0.0567	3.72	1.71	3.96
ATCGAAAGGTCGACGAGGTGGGTATACACCGTTT	0.15	1.75	0.733	1.26	1.34	2.6	0.341	2.98	-0.0132	3.68
CGAACTAGGTCAAGGACACTGAATCTCCGCACGC	8.19	8.2	2.38	0.508	1.58	1.44	0.0266	1.97	0.291	4.04
GGAACGAGGGCATTCGAGTTGAGAGCATGGCGAT	3.26	2.42	-0.0251	-0.828	-0.126	3.24	0.951	0.847	-0.731	1.99
TCTCGGAGGACTCGAAAGGTCAGAGCTCGACATC	1.26	0.952	-0.254	-0.419	1.63	3.16	0.0023	3.76	-0.0102	3.62
CCTTACCGGTCACGAGGTTATAGCACGACGAGCG	1.09	2.32	0.31	0.533	2.18	1.92	0.733	2.66	1.45	3.73
TCAGCCAGGTGAAGGTAACTCAGGTACGCAGTCG	1.65	1.33	-0.394	-0.849	-0.828	-0.0147	-0.594	0.481	-0.526	0.673
ACAGACAGGTGAGTGAGGGTAACTCAGCTGGACG	0.621	0.841	-0.523	-0.675	0.225	-0.025	0.261	0.222	-0.162	0.987
TCTTGTAGATCCAAGGTTAAGAAAGCCGAAGCCT	1.7	0.596	0.181	0.325	0.227	0.966	0.261	1.18	-0.206	0.88
TCTTGTAGATCAACAGTAGGTTAAGAAAGATCGA	2.46	1.72	0.934	0.698	0.243	0.284	-0.303	0.504	0.265	0.132
AGAATGAGATTATTAAGATCAGGGAATTGCGGTC	-0.986	0.00075	0.944	0.0181	-0.475	-0.605	-0.339	-0.5	0.637	-0.639
GCTTGTAGATCAAGGTTAACAAAGACTAAGCTAA	1.56	1.61	-0.0951	0.163	0.0842	0.565	0.265	1.07	-0.205	1.04
AGTCAACGTTCAGGACGAGGTAACGTAAAGCACG	-0.667	-0.129	-0.279	-0.261	-0.431	-0.527	-0.514	0.104	-0.202	0.548
CGAACTAGGTCATTGACAGCACAGTGAATAGTAA	7.82	8.09	2.12	2.03	1.52	1.18	0.34	1.77	0.733	3.58
TCTTGTAGATCAACAGGAGGTTAAGAAAGATCGA	1.3	0.568	0.392	0.445	0.0227	0.753	-0.259	0.995	-0.178	0.617

Sequence	PBM binding z-score [1]	PBM binding z-score [2]	PBM binding z-score [3]	PBM binding z-score [4]	PBM binding z-score [5]	PBM binding z-score [6]	PBM binding z-score [7]	PBM binding z-score [8]	PBM binding z-score [9]	PBM binding z-score [10]
ATATGAAGGTTAAGGGTCATTCAGGTTGGTTCGC	2.29	4.44	1.32	1.46	3.39	5.84	2.27	6.97	1.13	4.19
CCTGCTAGGTCAATTGTCAGCTAAAGCAGCTCGC	4.15	3.14	-0.356	-0.703	0.436	0.762	-0.49	1.34	-0.799	3.53
ACCTCTAGGTAAAGTTCAGTGAAAGATCGATAGA	1.91	1.47	-0.268	0.284	0.684	1.61	1.03	0.806	0.172	2.41
TCGAGTAGGTTAGGGGCATTCATAATGGCGTCGA	2.14	1.72	-0.476	-0.145	0.584	0.584	0.233	0.705	0.173	1.07
ACTAGTTGGTCAGCTGAGGCCACACACAATTCGG	0.674	0.964	0.862	0.728	0.0249	1.11	-0.242	1	-0.472	1.13
ACTATTAGTTGACTTAGGGCAATCGATACGACGC	0.335	0.292	1.13	0.914	0.761	0.304	0.241	0.866	0.707	0.668
GGAACGAGGGCAGAGTTGATAGCATCTGTCGACG	2.1	2.85	0.19	-0.602	0.635	-0.0229	-0.145	-0.365	-0.977	1.68
ATCTCTAGGAAAAAGTTCAGTGAATCCCGAGGAT	-0.718	-0.0888	0.814	0.266	0.423	0.837	0.888	0.235	1	1.78
TCTAGCAGGCCAGAGGGTCTCTCAAGAGGTACGG	0.543	-0.453	-1.92	-1.94	-0.634	-0.569	-1.12	-0.436	-0.894	-0.239
AGAACGAGGGCACGCTGAGTTGATAGTAGAGTAG	4.08	3.89	0.542	0.293	0.125	1.26	0.49	0.759	-0.324	2.57
AATACAGGGTCACTAAGCCAGAGTAGGTACGAAT	3.03	4.56	1.91	0.89	2.06	3.23	0.477	4.15	0.677	4.17
CCGAGTAGGTTATGCGGCATTCAGGCAACGGTGA	2.82	2.03	-1.08	-0.567	0.671	-0.0535	0.0083	0.343	0.296	0.464
CCTACTGAGCCACGAAAGGTCATTGATTCAGTGA	0.983	1.29	-0.156	0.271	3.9	5.33	2.61	5.69	3.37	3.95
GCAGACAGGTGAAATGCAGGTAACTCAGGGTGGC	1.43	1.14	-0.233	-1.24	-0.0768	-0.249	0.00173	0.324	-0.661	0.683
CGTCCAAGGTCATAGGTCAGTGAAGAGATGACGG	3.46	4.78	0.896	-0.0935	3.35	5.48	1.01	6.98	1.13	5.36
CGAACTAGGTCATTGACAGGGCAGTGAATAGTAA	8.27	7.87	2.56	1.37	2.24	1.69	0.134	2.69	0.301	3.72
TCGAGTAGGTTAGTCGGGGCTTTCAGCCAACATA	1.86	0.952	-1.71	-1.29	-0.983	-0.467	-0.898	-0.14	-1.19	0.0518
AATACAGGGTCACTAGGCCAAAGTAGGTACGAAT	4.25	6.12	1.52	1.47	2.51	3.27	0.193	4.17	0.959	4.31
AACTCTAGGTAACAAGTTCAGTGAAAGAGAGGAC	3.33	2.65	0.517	0.445	0.677	1.37	1.37	0.703	0.522	1.4

— the supplement of paper PMC6555819
